High-throughput results (PubChem)
Giardia killer: kills Giardia lamblia | Giardia lamblia trophozoite viability | activity change, % at 7.66 µM, hits read low | 0.15% of 340,000 active | AID 540267; in the data active means activity change below about -80%; inconclusive means between about -30% and that limit;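 further: parasites exposed to compound for two days anaerobically before the ATP read; on the % scale 0 is the no-effect control and ±100 the full control effect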
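Killing of trophozoites was scored by loss of ATP luminescence after a 48 hrs anaerobic exposure to compounds at 37 deg C, using 100 cells per well.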
MCF10A rereplic: induces DNA re-replication in MCF 10a normal breast cells. MCF 10A DNA re-replication, Hoechst nuclear intensity, 48 h. Potency, µM (doses to about 46.1 µM), inactives show at the top dose activity, positive = re-replication, usual class: activators. 2.9% of 350,000 active; further: potency means the concentration at half of the fitted maximal effect; % of control where 0% means no effect; nearly all actives have a fitted effect of over 50% in size
SW480 rerep: DNA re-replication induction in SW480 cells; Potency, µM (highest dose often 46.1 µM), for inactives: at the top dose re-replication activation, most hits filed as activators; SW480 DNA re-replication, Hoechst DNA content imaging, 48 h; 1.8% of 340,000 active; AID 624297; further: potency means the concentration at half of the fitted maximal effect; % of control where 0% means no effect; nearly all actives have a fitted effect of over 55% in size
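Treated cells incubate 48 hr (37 C, 5% CO2), are stained 40 min with Hoechst, and nuclear fluorescence is enumerated; a rise in nuclei with high DNA signal marks re-replication.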
Vif-A3G inh: Vif-A3G binding inhibition | Q9HC16 | Potency, µM (titrated, usually from 46.1 µM), inactives show at the highest dose activity, negative = active, most hits filed as inhibitors | HeLa A3G-eYFP + Vif (tagged APOBEC3G with the HIV-1 protein that degrades it), YFP fluorescence, overnight | 0.076% of 410,000 active | AID 602310; further: potency means the concentration at half of the fitted maximal effect; on the % scale 0 is the no-effect control and ±100 the full control effect; nearly all actives have a fitted effect of over 60% in size
Target sequence (Q9HC16 whole entry, looked up): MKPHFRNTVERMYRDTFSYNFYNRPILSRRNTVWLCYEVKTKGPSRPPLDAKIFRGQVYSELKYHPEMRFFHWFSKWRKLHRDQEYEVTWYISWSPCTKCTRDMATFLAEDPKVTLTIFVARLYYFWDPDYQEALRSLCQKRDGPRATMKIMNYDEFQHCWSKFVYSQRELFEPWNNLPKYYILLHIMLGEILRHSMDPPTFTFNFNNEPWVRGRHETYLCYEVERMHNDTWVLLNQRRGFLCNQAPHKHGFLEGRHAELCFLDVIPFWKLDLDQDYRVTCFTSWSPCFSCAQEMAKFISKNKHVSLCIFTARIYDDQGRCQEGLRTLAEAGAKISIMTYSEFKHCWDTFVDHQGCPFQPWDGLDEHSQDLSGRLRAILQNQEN
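Read-out is eYFP fluorescence (Ex 488/Em 500-530) from Vif-expressing HeLa A3G-eYFP cells; more signal means A3G escaped Vif-mediated degradation. Cells plated overnight, compound pinned in, incubated overnight at 37 deg C.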
Vif-APOBEC3F blk: Vif-A3F binding inhibition; HeLa A3F-eYFP + Vif (tagged APOBEC3F with the HIV-1 protein that degrades it), YFP fluorescence increase; Potency, µM (series often up to 46.1 µM), for inactives: at the top dose activity, negative = active; 0.2% of 390,000 active; further: potency means the concentration at half of the fitted maximal effect; % of control where 0% means no effect; nearly all actives have a fitted effect of over 65% in size
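HeLa cells stably expressing A3F-eYFP plus Vif, plated and incubated overnight at 37 deg C, then exposed to compounds overnight at 37 deg C. Blocked degradation read as raised yellow fluorescence (Ex 488/Em 500-530).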
IL-1B inflam inh: inflammasome signaling inhibition, IL-1 beta readout; THP-1 LPS/ATP IL-1B secretion, AlphaLISA, 16 h; stronger effect = lower value; activity change, % at 57.5 µM; 4.7% of 360,000 active; AID 743279; in the data active means activity change below about -50%; inconclusive means mostly about -30% to -49%; further: on the % scale 0 is the no-effect control and ±100 the full control effect
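Secreted IL-1B measured by AlphaLISA bead assay after 16 h compound exposure of THP-1 cells; compounds (final up to 57.5 uM) added 1 h before LPS (250 ng/mL) and ATP (1.25 mM) stimulation; lower signal means less secretion.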
Active calls of the source: *; i = inactive; u = inconclusive; x = not tested or not shown. The list is not random: actives were taken first. Their share in the collection is about 6.9%. Unless noted, the call rests on the fitted dose curve; in most records, active means well fitted curve in the direction sought with a large enough effect; inconclusive means small, poorly fitted or top-dose-only effect, or another doubt; inactive means no such curve, though single readings can be large; an effect the other way counts as inactive or inconclusive.

SMILES | Giardia killer | MCF10A rereplic | SW480 rerep | Vif-A3G inh | Vif-APOBEC3F blk | IL-1B inflam inh
Cc1ccc(NC(=O)Cn2cc(S(=O)(=O)c3ccc(C)cc3)c(=O)c3cc4c(cc32)OCO4)cc1 | x | x | x | 2.8% | 0.2% | x
N#C/C(=C/c1cccs1)c1ccccn1 | -9.5 | 1.6% | -13.5% | u | u | 0.0
COc1cccc(C(=O)c2c[nH]c(C(=O)NCc3cccs3)c2)c1 | 19.1 | -0.9% | 0.5% | 1.5% | -14.8% | -62.1*
COc1cccc(NC(=O)CN(C)C(=O)CNC(=O)c2ccc(Oc3ccccc3)cc2)c1 | -15.5 | 9.4% | 0.1% | -1.8% | 3.7% | -96.3*
Cc1cccc(Oc2cc(NC(=O)c3ccccc3)cc([N+](=O)[O-])c2)c1 | -0.4 | 24.2% | -1.0% | 2.7% | -2.9% | u
COc1cccc(CNC(=O)CN2C(=O)COc3ccc(S(=O)(=O)Nc4ccccc4)cc32)c1 | x | x | x | 1.5% | -0.3% | x
O=C(Cn1cc(S(=O)(=O)N2CCCC2)c(S(=O)(=O)N2CCCC2)c1)Nc1ccccc1 | x | x | x | -1.1% | -28.3% | x
COc1cccc(C2=CC(=O)C[C@H](c3ccc(Cl)cc3)C2)c1OC | 2.0 | 23.1µM* | -0.4% | -0.8% | 4.1% | u
CCOC(=O)C1=C(CP(=O)(c2ccccc2)c2ccccc2)NC(=O)NC1c1ccc(OC)cc1 (configuration not stated) | -22.3 | 6.6% | 7.2% | 2.7% | -17.8% | 13.3
CN(C)c1ccc(C(=O)/C=C/c2ccc(Br)cc2)cc1 | -0.7 | 4.9% | u | -2.2% | -3.1% | -22.8
CNC(=O)c1cc(Oc2ccc(NC(=O)Nc3ccc(Cl)c(C(F)(F)F)c3)cc2)ccn1 | -7.3 | 16.4µM* | u | -8.4% | 4.0% | -102.2*
COC(=O)c1ccc(C(=O)NC2CCCc3c2cnn3-c2cc(F)cc(F)c2)nc1 (configuration not stated) | 3.8 | 2.91µM* | 6.51µM* | u | 0.7% | i
CN(C)c1ccc(/C=C/c2ccnc3c(Cl)ccc(Cl)c23)cc1 | x | x | x | 3.55µM* | x | x
Clc1ccc(-n2ncc3c(NC4CCCC4)ncnc32)cc1 | x | x | x | -5.1% | 2.1% | x
Cc1ccc(P(=O)(CSC(=N)N)c2ccc(C)cc2)cc1 | 6.9 | u | u | -23.7% | -0.4% | -62.7*
CCOc1nc(C#N)nc(N2CCCCC2)n1 | -2.6 | u | 20.9% | -9.5% | 2.3% | -92.2*
Cc1ccc(Cn2c(CN3CCC(C(=O)NCCc4ccccc4)CC3)cc3ccccc32)cc1 | x | x | x | -25.9% | -10.8% | x
CN(C)/C=N/c1ncc(C(=O)c2ccc(-c3ccccc3)cc2)s1 | 6.4 | 9.2µM* | 11.9% | 1.1% | 8.3% | -52.5*
COc1cc(OC)cc(C(=O)NCC(=O)Nc2ccc(-c3ccccc3)cc2)c1 | -3.4 | 4.61µM* | 8.2µM* | u | 1.0% | 38.9
Cc1ccc(Nc2nc(NCCO)c3ccccc3n2)cc1C | 0.2 | u | u | 2.2% | 0.7% | -99.5*
O=C1C(=O)c2cccnc2-c2ncccc21 | x | x | x | -12.8% | x | -107.8*
CN(C)c1ccc(C=C2SC(=S)N(Cc3ccco3)C2=O)cc1 | x | x | x | u | u | 9.6
CC1CCCN(C(=O)C(C)Sc2nc(-c3ccccc3)cc(C(F)(F)F)n2)C1 (configuration not stated) | -2.4 | u | u | 2.3% | -9.9% | -10.6
O=[N+]([O-])c1cc(S(=O)(=O)NCCN2CCOCC2)ccc1Sc1nnnn1-c1ccccc1 | -9.1 | u | 14.6µM* | -13.8% | -8.5% | -99.8*
CCN(CC)CCC(=O)N1c2ccccc2Sc2ccc(NC(=O)OC)cc21 | 7.2 | 23.1µM* | u | -19.4% | 0.4% | -79.1*
SMILES | Giardia killer | MCF10A rereplic | SW480 rerep | Vif-A3G inh | Vif-APOBEC3F blk | IL-1B inflam inh
CCOC(=O)c1c(N2C(=O)Nc3cc(Cl)c(Cl)cc3N2O)sc2c1CCCCC2 | -9.7 | 2.31µM* | -0.1% | 0.3% | -3.4% | -6.4
Cc1oc(-c2ccccc2)nc1CNS(=O)(=O)c1ccc(Cl)cc1 | x | x | x | 4.8% | -2.8% | x
O=C(N/N=C/C=C\c1ccccc1)c1cnccn1 | 4.5 | 0.0% | -0.5% | -10.0% | -9.8% | -11.4
O=C(CN1CCN(c2ccc(Cl)cc2)CC1)NCc1ccccc1 | -13.3 | -1.2% | -2.3% | 2.3% | 5.9% | -61.0*
CCc1ccccc1NC(=O)c1sc2nc(C)cc(C)c2c1N | 6.0 | u | u | -7.4% | -6.5% | u
CCCSc1nc2c(cnn2-c2ccccc2)c(=O)n1N | 9.7 | u | -9.8% | -1.9% | -1.1% | -63.3*
CC1NC(=O)NC1CCCCCC(=O)Nc1ccc(F)cc1 (configuration not stated) | -7.7 | -0.5% | -0.1% | -7.7% | 4.7% | -96.9*
COc1ccc(-c2nnc(SCC(=O)Nc3ccc(C)c(C)c3)s2)cc1 | x | x | x | 0.2% | -2.2% | x
CC(C)Oc1ccc(CN2CCc3nc(Nc4ccc5c(c4)OCCO5)ncc3C2)cc1 | x | x | x | 2.0% | 5.4% | x
CCC1=C[C@@H]2CN(C1)Cc1c([nH]c3ccccc13)[C@@](C(=O)OC)(c1cc3c(cc1OC)N(C)[C@H]1[C@@](O)(C(=O)OC)[C@H](OC(C)=O)[C@]4(CC)C=CCN5CC[C@]31[C@@H]54)C2 | x | x | x | -35.6% | x | x
Cc1cccc2nc(CSc3nc4[nH]ncc4c(=O)n3-c3ccccc3Cl)cc(=O)n12 | -4.8 | 6.4% | 2.1% | 0.2% | 2.4% | -6.0
Cc1nc2ncccn2c1-c1csc(Nc2ccccc2)n1 | 11.2 | 10.6% | -8.5% | -27.7% | -23.9% | -1.5
Cc1sc(N/N=C/c2cccnc2)nc1-c1ccc(Cl)cc1 | -5.1 | 19.3% | -0.8% | -0.8% | 0.4% | -8.1
S=C(c1ccc(-c2ccc(Cl)cc2)o1)N1CCCCC1 | -2.2 | 1.2% | 7.1% | -3.3% | -12.7% | -51.6*
CNc1oc(-c2ccc(Cl)cc2)nc1P(=O)(c1ccccc1)c1ccccc1 | -13.7 | 16.4µM* | 15.1% | -0.8% | -4.1% | -61.1*
